# Fam108B counter: blocks mouse Fam108B hydrolase in RBBP9 counter-screen. 300,000 tested, 0.33% active. inhibition, % at 9.51 µM. AID 1947. recombinant Fam108B, FP-Rh probe fluorescence polarization;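 active = inhibition above the screen mean inhibition plus 3 SD, computed separately per campaign, cut at about 18% in these data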;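 also: inhibitors lower polarization as less probe binds the enzyme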
# pPAFAH inh: inhibitors of human plasma PAF acetylhydrolase (pPAFAH) | inhibition, % at 3.39 µM | Q13093 | recombinant pPAFAH, FP-rhodamine probe fluorescence polarization | 330,000 tested, 1.5% active;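 active = inhibition above the mean inhibition across the screen plus 3 SD, cut at about 25% in these data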;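 also: inhibitors block binding of the rhodamine activity-based probe so polarization drops; 0% = enzyme with DMSO and 100% = wells lacking pPAFAH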
# Target sequence (Q13093 whole entry, looked up): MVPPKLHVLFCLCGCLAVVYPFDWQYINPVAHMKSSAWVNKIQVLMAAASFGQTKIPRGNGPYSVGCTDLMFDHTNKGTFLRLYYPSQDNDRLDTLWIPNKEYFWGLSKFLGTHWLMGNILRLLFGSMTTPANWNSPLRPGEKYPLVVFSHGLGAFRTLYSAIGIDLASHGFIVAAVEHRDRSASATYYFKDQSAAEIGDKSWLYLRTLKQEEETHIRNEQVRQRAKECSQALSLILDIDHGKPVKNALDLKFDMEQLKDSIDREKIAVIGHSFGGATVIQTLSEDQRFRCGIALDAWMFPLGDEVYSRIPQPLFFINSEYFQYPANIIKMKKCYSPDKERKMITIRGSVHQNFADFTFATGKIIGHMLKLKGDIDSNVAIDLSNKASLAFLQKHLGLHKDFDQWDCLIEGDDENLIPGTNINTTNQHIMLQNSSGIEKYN
# PME-1 primary: PME-1 (human) inhibition | recombinant PME-1, FP-Rh probe fluorescence polarization | inhibition, % at 5.9 µM | Q9Y570 | 320,000 tested, 0.53% active | AID 2130;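 active = inhibition above the campaign mean of all compounds plus 3 SD, cut at about 26% in these data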;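 also: competitive labeling of PME-1 active site by serine hydrolase directed probe; 0% = PME-1 with DMSO and 100% = wells lacking PME-1 enzyme; inhibitors block probe labeling so polarization falls and inhibition rises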
# PAFAH1B2 FP inh: inhibitors of human PAFAH1B2; 340,000 tested, 1.2% active; recombinant PAFAH1B2, FP-rhodamine activity probe, fluorescence polarization; AID 492953; P68402; inhibition, % at 3.39 µM;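 active = inhibition above the mean of all tested compounds plus 3 SD, cut at about 24% in these data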;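 also: 0% = enzyme with DMSO and 100% = wells lacking PAFAH1B2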
# PAFAH1B3 inh: inhibitors of human PAFAH1B3; inhibition, % at 3.39 µM; AID 492972; recombinant PAFAH1B3, FP-rhodamine probe, fluorescence polarization; 340,000 tested, 0.28% active; Q15102;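 active = inhibition above the screen-wide average of all tested compounds plus 3 SD, cut at about 25% in these data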;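 also: 0% = enzyme with DMSO only and 100% = wells lacking PAFAH1B3 protein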
# PAFAH2 inh: inhibitors of human PAFAH2; recombinant PAFAH2, FP-rhodamine activity probe, fluorescence polarization; AID 492956; 340,000 tested, 0.99% active; inhibition, % at 3.39 µM;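 active = inhibition above the mean over all tested compounds plus 3 SD, cut at about 30% in these data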;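 also: inhibitors block probe labeling of enzyme so polarization drops; 0% = enzyme with DMSO and 100% = wells lacking PAFAH2 protein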
# Active calls of the source: *; / = not tested or not shown. A selection: hits, their analogues and other compounds. The true share with any hit is near 2.9%.
SMILES,Fam108B counter,pPAFAH inh,PME-1 primary,PAFAH1B2 FP inh,PAFAH1B3 inh,PAFAH2 inh
CCOC(=O)CC(=O)COc1nc2cc3c(nc2o1)CCCC3,0,12,-1,8,5,9
CCC(Sc1nc(-c2cccc(OC)c2)c(C#N)c(=O)[nH]1)C(=O)Nc1nnc(C(C)C)s1 (stereo not given),-2,0,1,35*,-4,0
O=C(O)c1cccc(N/N=C/c2ccc(OC(F)(F)F)cc2)c1,3,5,4,5,2,8
CCc1ccc(NC(=O)COC(=O)CC2CCCC2)cc1,/,26*,/,2,6,76*
N#Cc1nc(COc2ccc(Cl)cc2)oc1NCc1ccc2c(c1)OCO2,-6,2,-3,29*,3,-4
O=C(O)c1cccc(NC(CNS(=O)(=O)c2ccc(Cl)cc2)c2ccccc2)c1 (stereo not given),5,26*,2,75*,11,18
CC(C)(C)OC(=O)C[C@@H]1C/C=C\C[C@@H](CC(=O)N[C@@H](CO)Cc2ccccc2)C(=O)N2CCC[C@@H]2COC1=O,/,-5,/,2,1,0
Cc1nnc(SCC(=O)Nc2nc(-c3ccc(F)cc3)cs2)[nH]c1=O,-5,6,2,30*,5,2
N=C1/C(=C\c2ccc(Br)o2)C(=O)N=C2SC(CC(=O)N3CCOCC3)=NN12,2,-2,-15,-3,3,9
Clc1ccc(-c2nnc(-c3ccccc3Cl)o2)cc1,-2,3,-6,4,1,-1
Cc1ccc(C)c(CSc2nc3[nH]ncc3c(=O)[nH]2)c1,1,2,-2,3,-1,3
Cc1cc(Cl)ccc1NC(=O)COC(=O)CCNS(=O)(=O)c1ccccc1,/,34*,-1,4,-1,3
N#Cc1c(SCC(=O)Nc2ccccc2C(F)(F)F)sc2c(O)cc(=O)[nH]c12,6,27*,-6,6,9,7
NC(=O)c1ccc[n+](CC(=O)c2ccc(Br)cc2)c1,-1,3,4,6,0,2
CCOc1ccc(OCC(=O)Nc2ccc(N3CCCCC3)cc2)cc1,2,6,-1,11,10,2
Cn1c(=O)n(CCCOc2ccc(Br)cc2)c2ccccc21,1,32*,-8,5,-8,4
Cn1nnnc1Sc1ncnc2scc(-c3ccc(F)cc3)c12,-3,29*,0,-7,1,-15
CCCCn1c(N)c(N(CCC(C)C)C(=O)COC(=O)/C=C/c2ccc(F)cc2)c(=O)[nH]c1=O,/,1,/,-2,1,3
COC(=O)c1cc(NC(=O)c2cccc(C(F)(F)F)c2)c(=O)oc1C/C=N/OCc1cccc(Cl)c1Cl,-10,27*,-14,-2,-3,-19
O=C1OC(c2ccccc2)=N/C1=C/c1cccc(OC(=O)c2cccs2)c1,-8,0,-29,66*,2,-5
COC(=O)c1sccc1NC(=O)CC1C(=O)NCCN1C(=O)Nc1ccc(OCc2ccccc2)cc1 (stereo not given),-2,5,-5,61*,4,1
O=C1NC[C@H](c2ccccc2)OC(=O)[C@H](Cc2ccc(F)cc2)C/C=C\C[C@H]1CC(=O)N(CCO)Cc1ccccc1,/,12,/,51*,12,-6
O=C(CCSCc1cccc(Cl)c1)NCCc1ccc(Cl)cc1,-4,4,4,28*,0,1
O=C(CSc1nccc(=O)[nH]1)Nc1cccc(S(=O)(=O)N2CCOCC2)c1,2,30*,5,2,8,2
Cn1c(NCCO)nc2c1c(=O)n(Cc1cccc(Cl)c1)c(=O)n2C,4,1,-5,10,4,3
SMILES,Fam108B counter,pPAFAH inh,PME-1 primary,PAFAH1B2 FP inh,PAFAH1B3 inh,PAFAH2 inh
CN(C)c1ccc(/C=C2\SC(N3CCCCC3)=NC2=O)cc1,-2,28*,5,0,10,2
CN1CC=C2C(C#N)=C(N)C(C#N)(C#N)[C@H](c3ccoc3)[C@H]2C1,9,32*,14,14,20,28
CC(C)(C)c1ccc(/C=N/NC(=O)CN2CCS(=O)(=O)CC2)cc1,2,2,-1,13,10,7
O=S(=O)(NCC(c1ccc2c(c1)OCO2)N1CCOCC1)c1ccc(Br)cc1 (stereo not given),0,8,-2,25*,3,-2
Cc1cc(C)c2c(N)c(-c3nc4ccccc4[nH]3)sc2n1,8,8,29*,5,6,1
O=C(COc1coc(CN2CCc3ccccc3C2)cc1=O)Nc1cccc(F)c1,4,30*,3,2,5,19
Cc1c(C(c2cccs2)c2c(C)n(C)n(-c3ccccc3)c2=O)c(=O)n(-c2ccccc2)n1C,1,6,-2,6,5,1
COc1ccc(OCCN2CCN(C(=O)c3ccc(OC)c(OC)c3)CC2)cc1,2,6,-4,3,0,2
CCOC(=O)C1=CN(Cc2cccc(F)c2)S(=O)(=O)NC1c1ccccc1 (stereo not given),/,15,/,3,1,-1
CN(CCS(=O)(=O)c1ccc(Cl)cc1)Cc1cccnc1,0,-1,-3,7,2,7
Cc1ccc2c(c1)c1c3n2CCN(C(=O)C2CC2)C3CCC1 (stereo not given),3,10,0,9,0,-2
COc1ccc2nc3oc(C(=O)N4CCCCC4)cc3cc2c1,3,11,-2,4,-2,-5
COc1ccc(CNC(=O)CCCC(=O)n2nc(C)c3ccccc32)cc1,-6,3,1,2,2,-3
C=CCn1c(SCC(=O)Nc2cc(C)on2)nnc1-c1ccccc1OC,/,3,/,3,3,-4
O=C(Nc1ccc(S(=O)(=O)N2CCCCC2)cc1)c1ccncc1,2,0,3,0,3,-6
N#CC(=C(c1ccccc1)c1ccccc1)c1ccccc1,/,/,/,24*,5,0
Cc1ccc2nc(Cl)c(-c3ccccc3)cc2c1,-2,31*,2,/,/,/
CCc1cc(=O)oc2cc(C)cc(OCC(=O)N[C@@H](CSCc3ccccc3)C(=O)O)c12,1,9,9,-1,9,16
O=C(O)CN1C(=O)C2C3CC(C2C1=O)C1C(c2ccccc2)c2sc(=O)[nH]c2SC31 (stereo not given),-1,2,3,72*,5,-8
CCC(NC(=S)NCc1ccc(F)cc1)c1ccc(C(C)C)cc1 (stereo not given),-15,-5,-3,29*,-9,-7
COc1ccc(-c2cc(-c3ccc(Cl)cc3)n[nH]2)c(O)c1,3,-7,42*,9,2,-1
